Laboratory results taken from PubChem BioAssay (NCI).
About 83,000 compounds went through this panel and 20% of them were active in at least one assay; those are over-represented in the sample as a whole.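 Single-dose data. Exposure time 48 hours. Values below 10 considered active.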 A number with no mark means an inactive call. Calls of active or inactive are those of the source.

Key:
Test in all cases: NCI-60 one-dose screen, 48 h (100 = growth as untreated, 0 = no growth, -100 = all killed)
Conditions in all cases: 10 µM unless noted
SR leukemia = system: SR leukemia
RPMI-8226 leukemia = system: RPMI-8226 leukemia
OVCAR-8 ovarian = system: OVCAR-8 ovarian
OVCAR-5 ovarian = system: OVCAR-5 ovarian
OVCAR-4 ovarian = system: OVCAR-4 ovarian
SK-OV-3 ovarian = system: SK-OV-3 ovarian
IGROV1 ovarian = system: IGROV1 ovarian
OVCAR-3 ovarian = system: OVCAR-3 ovarian
HS 578T breast = system: HS 578T breast
T-47D breast = system: T-47D breast
BT-549 breast = system: BT-549 breast
MDA-MB-435 melanoma = system: MDA-MB-435 melanoma
SW-620 colon = system: SW-620 colon
MCF7 breast = system: MCF7 breast
HCT-116 colon = system: HCT-116 colon
HCC-2998 colon = system: HCC-2998 colon
KM12 colon = system: KM12 colon
NCI/ADR-RES ovarian = system: NCI/ADR-RES ovarian

Structure (SMILES)	growth (SR leukemia)	growth (RPMI-8226 leukemia)	growth (OVCAR-8 ovarian)	growth (OVCAR-5 ovarian)	growth (OVCAR-4 ovarian)	growth (SK-OV-3 ovarian)	growth (IGROV1 ovarian)	growth (OVCAR-3 ovarian)	growth (HS 578T breast)	growth (T-47D breast)	growth (BT-549 breast)	growth (MDA-MB-435 melanoma)	growth (SW-620 colon)	growth (MCF7 breast)	growth (HCT-116 colon)	growth (HCC-2998 colon)	growth (KM12 colon)	growth (NCI/ADR-RES ovarian)
CC(O)(c1ccccc1)C(c1ccccc1)C1CCCCN1 (stereo not given)	101%	102%	101%	113%	97.9%	113%	80.5%	105%	107%	94.2%	35.6%	99.1%	103%	110%	97.3%	107%	104%	–
CC/C(=C(/c1ccc(Cl)cc1)c1ccc(OCCN(C)C)cc1)c1ccc(Cl)cc1	-6.88% (active)	32.8%	75.1%	83.9%	78%	90%	72.5%	65%	75.1%	58.4%	–	73.1%	55.8%	20.5%	56.7%	46.9%	56.6%	74.8%
O=C(NCCCl)Nc1ncccc1OCc1ccccc1	78%	99.4%	104%	90.9%	96.8%	114%	95.8%	107%	110%	97.9%	105%	97.1%	99%	96.3%	101%	102%	108%	–
CC(C)c1ccc(Cc2cnc(NC(=O)c3cc(Br)cs3)s2)cc1	16.8%	22.6%	35.5%	53.7%	54.3%	28.6%	38%	15.6%	19.8%	30.3%	42.8%	-66.9% (active)	28.3%	11.7%	26.1%	64%	–	–
C#CCNC(=O)[C@H](CC)[C@H]1CC[C@H](C)[C@H]([C@@H](C)[C@H](O)[C@H](C)C(=O)[C@H](CC)C2O[C@]3(C=CC(=O)[C@]4(CC[C@@](C)([C@H]5CC[C@](O)(CC)[C@H](C)O5)O4)O3)[C@H](C)C[C@@H]2C)O1 (stereo not given in full)	13.5%	25.3%	66.8%	68.7%	13.9%	68.2%	48.5%	-23.5% (active)	35%	41.9%	–	-65.3% (active)	30.8%	24%	25.9%	85.4%	23.8%	14.7%
COc1ccc(C(C)=O)cc1S(=O)(=O)Nc1c(N)nc(SC)[nH]c1=O	103%	96.6%	105%	104%	108%	124%	102%	103%	96.9%	116%	–	97.7%	101%	92.9%	100%	99%	96.7%	103%
CC1=C2[C@@H](CC1)[C@]1(C)O[C@@](C(C)C)(C[C@H]1OC(=O)[C@H](C)O)[C@H]2OC(=O)/C=C/c1ccccc1	71.9%	65.6%	10.2%	97.9%	81.7%	83.5%	97.4%	91.1%	-2.45% (active)	57.6%	–	94.2%	95.1%	81.6%	74.2%	90.7%	93.9%	4.27% (active)
O=C(O)c1cn(C2CC2)c2cc(N3CCN(C(=O)N(c4ccccc4)c4nc(-c5ccccc5)cs4)CC3)c(F)cc2c1=O	-5.43% (active)	9.25% (active)	12.5%	6.16% (active)	25.4%	-16.2% (active)	7.38% (active)	3.78% (active)	24.5%	11.4%	-13% (active)	8.3% (active)	20.7%	6.99% (active)	5.04% (active)	16.5%	5.03% (active)	–
COc1ccc(Cc2cnc(NC(=O)c3cc(C)oc3C)s2)cc1	14.1%	51.9%	45.3%	53.6%	58.5%	49.1%	44.6%	15%	24.5%	31.8%	50.7%	0.623% (active)	27.9%	21.6%	25.1%	60.9%	25.4%	–
Cn1ccnc1C(=O)/C=C/c1ccc(C(=O)Nc2ccccc2O)cc1	-21.2% (active)	-11.9% (active)	18.6%	79.3%	36.4%	54.7%	30.9%	-17.9% (active)	78.9%	2.47% (active)	28.4%	69.3%	10.3%	10.2%	11.6%	82.7%	15.2%	–
CC(=O)c1c(C)nc(SCC(=O)Nc2cccc(O)c2)n1-c1ccc(Cl)cc1	103%	97%	99.8%	104%	89.1%	104%	99%	103%	82.1%	95.9%	93.1%	84.7%	87.3%	91.1%	94.8%	99.3%	93.7%	–
Nc1cnc(C(=O)NNc2nc3cc(F)ccc3n3cccc23)cn1	25.5%	52.6%	27.6%	56.6%	31.3%	37.9%	26%	20.9%	80.4%	35.5%	–	38.9%	36%	16.6%	36%	48.4%	24.7%	16.2%
O=C(Nc1ccc(Oc2cccc(Cl)c2)c(Cl)c1)c1cnccn1	26.3%	18.1%	28%	60.4%	38.9%	83.3%	27%	-7.23% (active)	18.7%	40.7%	–	-39.7% (active)	–	20.3%	20.9%	50.8%	20.7%	14.8%
COc1cc2c(cc1OCCCN1CCN(CCCOc3cc4c(cc3OC)C(=O)N3CC(F)(F)C[C@H]3C=N4)CC1)N=C[C@@H]1CC(F)(F)CN1C2=O	37.5%	5.91% (active)	62.2%	41.2%	83%	84.9%	60.9%	54.6%	-0.618% (active)	34.5%	-7.9% (active)	69%	-0.878% (active)	25.5%	62%	60.5%	62.3%	–
C=C(CBr)[C@@H]1CC[C@]2(C(=O)O)CC[C@]3(C)[C@H](CC[C@@H]4[C@@]5(C)CCC(=O)C(C)(C)[C@@H]5CC[C@]43C)[C@@H]12	60%	42.3%	84.2%	89.8%	75.3%	121%	103%	70.8%	92.2%	67.9%	84%	95.6%	85.5%	78.2%	72.6%	95.7%	68.6%	–
Cc1ccc(-c2nc(N3CCCNCC3)c3oc(-c4ccccc4)nc3n2)cc1	-42.3% (active)	-49.1% (active)	-44.1% (active)	-87.3% (active)	-62.6% (active)	95.5%	-85.3% (active)	-85.7% (active)	-29.8% (active)	-67.5% (active)	81.2%	-87.9% (active)	-73.3% (active)	-74.7% (active)	-79.2% (active)	-92.1% (active)	-81.5% (active)	–
